Each structure is given as a SMILES string. Activity calls are given as the source filed them.

Assay [1] has as its system PRMT1 (protein arginine N-methyltransferase 1). Briefly: PRMT1 binders on small-molecule microarrays, primary screen, biochemical, small-molecule microarray, 635 nm fluorescence (AID 1088).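 Also: binding of Prmt1 protein to compounds spotted on small-molecule microarray slides.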 The note with it: small-molecule microarray binding, higher = more signal.
Assay [2] in a line: yeast growth modulation, basal conditions, primary screen, YJM789 clinical isolate, OD600, 24 h (AID 1089).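 Also: growth of clinical yeast isolate S. cerevisiae YJM 789 seeded 1000 cells per well; test concentration not given here.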 The settings on record: S. cerevisiae YJM789 growth, higher = more signal, called active from +8 up or from −8 down.
Assay [3] is described as follows: fission yeast growth modulation, primary screen, strain 972, OD600, 24 h, no modulator (AID 1090).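 Also: basal condition with compound alone and no growth modifier present; test concentration not given here.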 The note with it: S. pombe 972 growth, higher = more signal, called active from +8 up or from −8 down.
A short description of assay [4]: S. cerevisiae growth modulation with rapamycin, primary screen, strain BY4716, OD600, 96 h (AID 1091). Also: test concentration not given here. The note with it: higher = more signal, called active from +8 up or from −8 down.
The target of assay [5] is Torsin-1A-interacting protein 2 (Homo sapiens) (UniProt Q8NFQ8). Briefly: LULL1 binders on small-molecule microarray, primary screen, cell lysate, human LULL1 lysate, 635/667 nm fluorescence (AID 1092).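 Also: probe is lysate of COS7 cells overexpressing human LULL1; score merges per-feature 667 nm fluorescence with signal-to-noise.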 The note with it: hLULL1 lysate binding, 635 nm fluorescence, higher = more signal.
Assay [6] can be described thus: E. coli growth modulation, two-sided OD650, primary screen, E. coli filamentation project, strain DRC41, 24 h (AID 1093).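 Also: MC1000 strain lacking acrAB efflux and sulA so SOS filamentation is blocked; test concentration not given here.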 The note with it: OD650, 24 h, higher = more signal, called active from +8 up or from −8 down.
Assay [7] in a line: small-molecule microarray binders of probe aLefty2, primary screen, biochemical, biotinylated probe, 635/667 nm fluorescence (AID 1094).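 Also: score merges spot fluorescence near 667 nm with spot signal-to-noise ratio.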 The settings on record: higher = more signal.
Assay [8] relates to Noggin (protein binding on small-molecule microarray). As to the kind of experiment: Noggin binders on small-molecule microarray, primary screen, biochemical, 635/667 nm fluorescence (AID 1095).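 Also: score merges 667 nm feature fluorescence with signal to noise over triplicate slides.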 The note with it: 635 nm fluorescence, higher = more signal.
Assay [9] concerns the target Neurogenic locus notch homolog protein 3 (Homo sapiens) (UniProt Q9UM47). Briefly: NOTCH3 binders on small-molecule microarray, primary screen, biochemical, 635/667 nm fluorescence (AID 1096). The note with it: NOTCH3 binding, 635 nm fluorescence, higher = more signal.
The nature of assay [10]: small-molecule microarray binders of probe aEGFR, primary screen, biochemical, biotinylated probe, 635/667 nm fluorescence (AID 1097).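 Also: probe is a biotinylated anti-EGFR antibody binding compounds printed on slides; score combines fluorescence near 667 nm and signal to noise of each spot.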 The note with it: higher = more signal.
Assay [11] has as its system Plasmodium falciparum Sir2 (PF13_0152, Sir2A). Briefly: pfSir2 binders on small-molecule microarrays, primary screen, biochemical, small-molecule microarray, 635 nm fluorescence (AID 1098).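 Also: score merges spot fluorescence intensity with its signal-to-noise ratio.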 The note with it: small-molecule microarray binding, fluorescence 635 nm; higher = more signal.
Assay [12] in a line: small-molecule microarray binders of probe aDKK1, primary screen, biochemical, biotinylated probe, 635/667 nm fluorescence (AID 1099).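 Also: score merges 667nm spot fluorescence with signal to noise across triplicate slides; reference of the scale not given here.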 The settings on record: higher = more signal.
Assay [13] can be described thus: small-molecule microarray binders of probe aCHRDL2, primary screen, biochemical, biotinylated probe, 635/667 nm fluorescence (AID 1100). The note with it: higher = more signal.
A short description of assay [14]: splicing luciferase reporter signal modulators, primary screen, spliceosome inhibition project, cell-based, HEK293, splice +/- reporter (AID 1101).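 Also: HEK293 cells carrying a splicing-competent luciferase reporter gene; test concentration not given here.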 The note with it: luminescence, 24 h, higher = more signal, called active from +8 up or from −8 down. On the technique in general: In a reporter assay the amount or activity of a reporter protein is the signal.
Assay [15] has as its target Fibroblast growth factor 10 (Homo sapiens) (UniProt O15520). Briefly: FGF10 binders on small-molecule microarrays, primary screen, biochemical, small-molecule microarray, 635 nm fluorescence (AID 1102). The note with it: FGF10 binding, fluorescence 635 nm, higher = more signal.
The subject of assay [16] is glycogen synthase kinase-3 (GSK3A per assay name; protocol says GSK3B). As to the kind of experiment: GSK3 binders on small-molecule microarrays, primary screen, biochemical, small-molecule microarray, 635 nm fluorescence, GSK3A (AID 1103). Also: the record names both GSK3A and GSK3B. The note with it: small-molecule microarray binding, fluorescence 635 nm; higher = more signal.
In assay [17] the target is Epidermal growth factor receptor (Homo sapiens) (UniProt P00533). Briefly: EGFR binders on small-molecule microarrays, primary screen, biochemical, small-molecule microarray, 635 nm fluorescence (AID 1104).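 Also: score merges 667 nm emission intensity with spot signal to noise over triplicate slides.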 The note with it: EGFR binding, higher = more signal.
In assay [18] the target is Follistatin-related protein 3 (Homo sapiens) (UniProt O95633). Briefly: FSTL3 binders on small-molecule microarrays, primary screen, biochemical, small-molecule microarray, 635 nm fluorescence (AID 1105).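 Also: score merges emission near 667 nm and signal to noise per printed spot across three slides.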 The settings on record: FSTL3 binding, higher = more signal.
The target in assay [19] is Dickkopf-related protein 1 (Homo sapiens) (UniProt O94907). Briefly: DKK1 binders on small-molecule microarrays, primary screen, biochemical, small-molecule microarray, 635 nm fluorescence scan (AID 1106).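 Also: score merges emission near 667 nm with signal to noise over three replicate slides.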 The note with it: DKK1 binding, higher = more signal.
The subject of assay [20] is Inhibin beta A chain (activin A). As to the kind of experiment: INHBA (activin A) binders on microarrays, primary screen, biochemical, small-molecule microarray, 635 nm fluorescence scan (AID 1107).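 Also: mouse activin A protein probed at 4.33 µg/mL on printed slides; score merges bound-protein fluorescence near 667 nm with spot signal-to-noise.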 The note with it: small-molecule microarray binding, higher = more signal.

Sequence of Epidermal growth factor receptor (Homo sapiens) (P00533 whole entry, looked up): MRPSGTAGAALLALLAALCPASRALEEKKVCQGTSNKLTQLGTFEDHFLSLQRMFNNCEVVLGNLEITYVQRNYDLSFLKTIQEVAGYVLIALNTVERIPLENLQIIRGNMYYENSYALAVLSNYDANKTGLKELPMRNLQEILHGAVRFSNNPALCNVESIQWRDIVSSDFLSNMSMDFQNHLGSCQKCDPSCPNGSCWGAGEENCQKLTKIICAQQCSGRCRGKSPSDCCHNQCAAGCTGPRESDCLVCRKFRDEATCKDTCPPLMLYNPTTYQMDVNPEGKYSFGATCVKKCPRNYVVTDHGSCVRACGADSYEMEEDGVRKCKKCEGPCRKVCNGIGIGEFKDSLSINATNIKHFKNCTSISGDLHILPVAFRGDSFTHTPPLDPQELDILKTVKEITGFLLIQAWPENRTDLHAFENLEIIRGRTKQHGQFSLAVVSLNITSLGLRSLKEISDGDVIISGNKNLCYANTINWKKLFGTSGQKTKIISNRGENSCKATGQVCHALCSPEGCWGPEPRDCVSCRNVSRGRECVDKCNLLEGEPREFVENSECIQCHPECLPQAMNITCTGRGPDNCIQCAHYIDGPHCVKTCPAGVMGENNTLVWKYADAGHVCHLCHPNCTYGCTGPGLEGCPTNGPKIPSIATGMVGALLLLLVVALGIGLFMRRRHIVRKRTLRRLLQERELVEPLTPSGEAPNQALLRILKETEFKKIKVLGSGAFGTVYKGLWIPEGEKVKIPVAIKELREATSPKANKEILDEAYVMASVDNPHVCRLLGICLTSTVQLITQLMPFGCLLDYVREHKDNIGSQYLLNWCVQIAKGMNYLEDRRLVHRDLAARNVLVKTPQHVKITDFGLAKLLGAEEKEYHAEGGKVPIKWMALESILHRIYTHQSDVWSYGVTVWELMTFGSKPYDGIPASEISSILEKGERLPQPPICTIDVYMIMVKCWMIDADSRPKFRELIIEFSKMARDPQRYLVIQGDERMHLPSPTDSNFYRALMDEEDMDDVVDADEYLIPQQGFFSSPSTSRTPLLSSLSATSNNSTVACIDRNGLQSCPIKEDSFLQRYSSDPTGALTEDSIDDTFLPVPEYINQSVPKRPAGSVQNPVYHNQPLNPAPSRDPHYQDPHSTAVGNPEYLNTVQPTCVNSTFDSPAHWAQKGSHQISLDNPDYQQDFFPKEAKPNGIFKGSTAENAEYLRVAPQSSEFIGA
Sequence of Follistatin-related protein 3 (Homo sapiens) (O95633 whole entry, looked up): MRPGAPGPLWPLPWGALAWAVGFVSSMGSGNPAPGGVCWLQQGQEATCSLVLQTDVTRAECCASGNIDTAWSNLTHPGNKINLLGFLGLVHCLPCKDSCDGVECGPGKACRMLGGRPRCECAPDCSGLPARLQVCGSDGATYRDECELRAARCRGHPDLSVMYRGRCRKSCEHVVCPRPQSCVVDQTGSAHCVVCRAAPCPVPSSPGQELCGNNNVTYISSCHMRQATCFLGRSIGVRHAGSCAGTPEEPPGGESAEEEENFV
Sequence of Torsin-1A-interacting protein 2 (Homo sapiens) (Q8NFQ8 whole entry, looked up): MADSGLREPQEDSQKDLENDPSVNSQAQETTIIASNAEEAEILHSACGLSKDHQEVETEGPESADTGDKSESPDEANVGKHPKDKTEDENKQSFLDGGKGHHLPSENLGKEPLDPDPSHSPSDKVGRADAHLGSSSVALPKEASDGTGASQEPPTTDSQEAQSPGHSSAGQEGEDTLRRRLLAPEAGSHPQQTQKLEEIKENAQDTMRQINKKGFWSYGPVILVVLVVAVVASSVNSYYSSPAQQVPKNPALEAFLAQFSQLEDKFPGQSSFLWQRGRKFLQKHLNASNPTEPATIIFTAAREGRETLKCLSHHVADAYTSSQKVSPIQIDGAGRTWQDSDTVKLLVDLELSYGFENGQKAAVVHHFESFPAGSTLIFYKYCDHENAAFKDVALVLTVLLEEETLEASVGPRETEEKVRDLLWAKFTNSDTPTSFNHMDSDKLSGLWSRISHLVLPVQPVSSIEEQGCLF
Sequence of Neurogenic locus notch homolog protein 3 (Homo sapiens) (Q9UM47 whole entry, looked up): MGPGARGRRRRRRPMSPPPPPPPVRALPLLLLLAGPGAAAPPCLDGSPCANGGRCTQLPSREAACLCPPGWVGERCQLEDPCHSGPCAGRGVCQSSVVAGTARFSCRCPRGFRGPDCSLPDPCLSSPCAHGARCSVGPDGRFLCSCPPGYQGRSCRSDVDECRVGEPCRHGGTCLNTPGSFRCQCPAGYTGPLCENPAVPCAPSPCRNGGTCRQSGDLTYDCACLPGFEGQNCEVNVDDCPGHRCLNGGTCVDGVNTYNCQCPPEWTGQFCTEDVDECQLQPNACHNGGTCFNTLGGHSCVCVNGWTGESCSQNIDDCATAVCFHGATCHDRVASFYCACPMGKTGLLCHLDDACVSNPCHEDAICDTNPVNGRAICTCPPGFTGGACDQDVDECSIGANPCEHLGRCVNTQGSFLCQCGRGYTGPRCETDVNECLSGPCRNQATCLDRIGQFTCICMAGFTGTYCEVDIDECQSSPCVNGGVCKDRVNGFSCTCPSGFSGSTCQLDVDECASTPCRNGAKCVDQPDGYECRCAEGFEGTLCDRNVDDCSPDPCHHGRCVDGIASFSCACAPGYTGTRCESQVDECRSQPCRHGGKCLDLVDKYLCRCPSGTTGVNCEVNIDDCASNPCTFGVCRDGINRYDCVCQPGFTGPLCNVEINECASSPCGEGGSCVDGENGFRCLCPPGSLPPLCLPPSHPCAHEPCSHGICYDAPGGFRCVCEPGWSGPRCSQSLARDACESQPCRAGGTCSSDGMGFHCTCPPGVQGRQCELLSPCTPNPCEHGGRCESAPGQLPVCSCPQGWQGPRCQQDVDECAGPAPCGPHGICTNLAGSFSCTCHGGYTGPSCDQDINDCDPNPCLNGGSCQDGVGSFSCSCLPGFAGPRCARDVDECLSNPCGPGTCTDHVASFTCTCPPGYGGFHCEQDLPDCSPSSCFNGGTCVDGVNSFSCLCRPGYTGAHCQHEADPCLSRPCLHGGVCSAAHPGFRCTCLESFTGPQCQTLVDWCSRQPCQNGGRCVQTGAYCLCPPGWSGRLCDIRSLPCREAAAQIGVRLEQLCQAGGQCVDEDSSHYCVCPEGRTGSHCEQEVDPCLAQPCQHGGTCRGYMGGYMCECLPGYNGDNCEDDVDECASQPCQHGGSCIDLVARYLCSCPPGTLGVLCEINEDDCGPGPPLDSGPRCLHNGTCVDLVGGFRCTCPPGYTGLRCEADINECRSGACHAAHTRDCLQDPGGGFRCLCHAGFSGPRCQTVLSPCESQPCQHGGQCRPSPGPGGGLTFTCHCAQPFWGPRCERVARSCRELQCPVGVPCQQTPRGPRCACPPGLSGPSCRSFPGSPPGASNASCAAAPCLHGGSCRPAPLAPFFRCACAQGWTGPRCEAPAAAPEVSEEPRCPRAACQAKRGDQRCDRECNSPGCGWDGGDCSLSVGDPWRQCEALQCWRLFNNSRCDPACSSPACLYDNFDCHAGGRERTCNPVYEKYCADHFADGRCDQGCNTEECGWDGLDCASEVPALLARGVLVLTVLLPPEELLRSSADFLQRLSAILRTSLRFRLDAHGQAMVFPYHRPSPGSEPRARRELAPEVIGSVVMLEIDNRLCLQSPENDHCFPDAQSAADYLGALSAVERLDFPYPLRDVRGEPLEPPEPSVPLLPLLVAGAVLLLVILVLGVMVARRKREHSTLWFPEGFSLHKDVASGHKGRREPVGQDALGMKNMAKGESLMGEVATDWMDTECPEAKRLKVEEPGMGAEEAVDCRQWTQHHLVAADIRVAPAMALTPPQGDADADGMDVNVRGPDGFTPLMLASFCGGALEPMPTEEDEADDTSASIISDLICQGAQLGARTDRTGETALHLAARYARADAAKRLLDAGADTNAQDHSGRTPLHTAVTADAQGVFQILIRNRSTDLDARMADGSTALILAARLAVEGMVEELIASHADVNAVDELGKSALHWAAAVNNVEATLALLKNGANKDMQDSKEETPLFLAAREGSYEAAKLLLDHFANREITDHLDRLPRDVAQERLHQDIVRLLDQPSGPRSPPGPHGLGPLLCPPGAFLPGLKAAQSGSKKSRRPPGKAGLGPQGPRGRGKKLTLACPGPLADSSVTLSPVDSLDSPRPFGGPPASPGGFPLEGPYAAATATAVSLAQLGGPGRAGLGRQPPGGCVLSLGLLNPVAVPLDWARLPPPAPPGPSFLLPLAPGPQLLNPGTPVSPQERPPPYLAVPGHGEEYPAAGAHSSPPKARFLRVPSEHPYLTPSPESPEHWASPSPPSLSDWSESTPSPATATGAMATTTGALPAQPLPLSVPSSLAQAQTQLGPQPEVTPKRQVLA
Sequence of Dickkopf-related protein 1 (Homo sapiens) (O94907 whole entry, looked up): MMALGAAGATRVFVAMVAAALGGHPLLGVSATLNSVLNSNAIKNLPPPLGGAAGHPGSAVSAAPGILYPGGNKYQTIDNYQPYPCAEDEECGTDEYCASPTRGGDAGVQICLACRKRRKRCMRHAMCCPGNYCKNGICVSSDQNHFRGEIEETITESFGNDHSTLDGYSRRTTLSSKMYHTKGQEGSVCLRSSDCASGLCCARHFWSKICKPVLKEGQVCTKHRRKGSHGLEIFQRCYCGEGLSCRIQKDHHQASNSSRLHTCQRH
Sequence of Fibroblast growth factor 10 (Homo sapiens) (O15520 whole entry, looked up): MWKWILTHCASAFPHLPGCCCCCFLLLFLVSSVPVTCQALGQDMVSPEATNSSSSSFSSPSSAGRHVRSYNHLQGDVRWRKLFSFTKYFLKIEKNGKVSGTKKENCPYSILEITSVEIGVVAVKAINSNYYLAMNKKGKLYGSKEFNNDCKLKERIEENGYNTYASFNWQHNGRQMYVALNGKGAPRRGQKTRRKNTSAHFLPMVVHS

As to `CO[C@@H]1C=CCC(=O)N[C@@H](C)C(=O)OC[C@@H](OC)[C@H](C)CCCC(=O)OC[C@H]1C`, the composite z-score is 1.44 in assay [1]; -2.13 in assay [5]; -0.153 in [7]; 1.91 in assay [8]; -1.04 in assay [9]; -0.0485 in [10]. The composite z-score in assay [11] was 1.55; in assay [12] it was -0.352; in [13] it was -1.05; in assay [15] it was 0.473; in assay [16], 0.0516; in assay [17] it was 1.08. For the same compound, the composite z-score in assay [18] is 1.22; in [19] it was 1.64; in [20] it was 1.23. The z-score in assay [2] was -0.465 (inactive); in [3] it was -0.111 (inactive); in [4] it was -1.17 (inactive); in [6], 0.976 (inactive); in assay [14], -0.646 (inactive).

Take `O=C(C=Cc1ccc2c(c1)OCO2)c1ccc(F)cc1`: the composite z-score in [1] is -0.458; in assay [5] it was -0.779; in assay [7] it was -0.132; in [8], 0.87; in assay [9], 0.142; in assay [10], 0.131. Further, the composite z-score in assay [11] was 0.818; in assay [12] it was -0.136; in assay [13], -0.459; in assay [15] it was 0.498; in [16] it was -0.296; in assay [17], 0.549. Besides, the results for the composite z-score in assay [18], in assay [19] and in assay [20] were 0.801, 1.52 and 0.239, respectively. The z-score was -0.935 (inactive) in assay [2]; -15.1 (active) in assay [3]; 3.87 (inactive) in assay [4]; 0.704 (inactive) in assay [6]; -0.603 (inactive) in assay [14].

Consider `CC(C)=CCCC(C)=CCON=C1C[C@@H](O)[C@@H](O)[C@@H]2[C@@H]3C(=O)N(Cc4ccccc4)C(=O)[C@@H]3CC[C@@H]12`, for which the composite z-score is 1.09 in assay [1]; -0.859 in assay [5]; -0.114 in assay [7]; 1.33 in [8]; 0.637 in assay [9]; 0.012 in assay [10]. For the same compound, the composite z-score in assay [11] was 0.786; in assay [12] it was -0.382; in assay [13], -1.12; in assay [15], 1.14; in [16], 0.279; in assay [17] it was 0.696. Besides, the composite z-score in assay [18] was found to be 0.955; in [19] it was 1.04; in [20], 1.09. The z-score in [2] was 0.432 (inactive); in [3], -0.114 (inactive); in assay [4] it was -0.535 (inactive); in assay [6] it was 0.326 (inactive); in assay [14], -0.216 (inactive).

`CCOC(=O)[C@H](CC(C)C)NC(=O)CCC1CC(OC(=O)NCc2ccc3c(c2)OCO3)CC2(CCCC(COC(=O)NCc3cccc(C(F)(F)F)c3)O2)O1` (stereo not given in full): the composite z-score in [1] is 0.312; in [5], 0.851; in assay [7] it was -0.154; in assay [8], 0.184; in [9], 0.082; in assay [10], -0.171. For the same compound, the composite z-score in assay [11] is 0.15; in assay [12], -0.229; in assay [13] it was -0.031; in [15], 0.418; in assay [16], -0.319; in [17], 0.242. For the same compound, the composite z-score amounted to 0.395 in [18], 0.355 in assay [19] and 0.348 in assay [20]. For the same compound, the z-score is 0.518 (inactive) in assay [2]; 0.486 (inactive) in assay [3]; 1.29 (inactive) in [4]; -0.772 (inactive) in [6]; -0.235 (inactive) in assay [14].
